Results published in PubChem BioAssay (NCATS).
Inconclusive results are not listed. Calls of active or inactive are those of the source. Calls follow the shape of the dose curve; as a rule, active = well fitted inhibition curve with a large enough effect; inconclusive = small, poorly fitted or top-dose-only effect; inactive = flat fitted curve, though single readings scatter.

How the values were obtained:
JCK = experiment: qHTS profiling for inhibitors of Plasmodium falciparum proliferation (AID 504749); also: potency is read from the fitted curve at half-maximal effect; conditions: P. falciparum in erythrocytes, SYBR Green DNA, 72 h; series mostly up to 28.7 µM
Summary of the method: (§1)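 Parasite proliferation within erythrocytes, 72 h exposure. Endpoint: SYBR Green I fluorescence after overnight lysis at room temperature. Controls: 0.29 uM artemisinin, DMSO.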

N140 = experiment: as above; conditions: P. falciparum in erythrocytes, SYBR Green DNA, 72 h; series mostly up to 28.7 µM
Summary of the method: as §1

P93_24 = experiment: as above; conditions: P. falciparum in erythrocytes, SYBR Green DNA, 72 h; series mostly up to 28.7 µM
Summary of the method: as §1

P94_40 = experiment: as above; conditions: P. falciparum in erythrocytes, SYBR Green DNA, 72 h; series mostly up to 28.7 µM
Summary of the method: as §1

PAD = experiment: as above; conditions: P. falciparum in erythrocytes, SYBR Green DNA, 72 h; series mostly up to 28.7 µM
Summary of the method: as §1

PC15 = experiment: as above; conditions: P. falciparum in erythrocytes, SYBR Green DNA, 72 h; series mostly up to 28.7 µM
Summary of the method: as §1

PC26 = experiment: as above; conditions: P. falciparum in erythrocytes, SYBR Green DNA, 72 h; series mostly up to 28.7 µM
Summary of the method: as §1

PC49 = experiment: as above; conditions: P. falciparum in erythrocytes, SYBR Green DNA, 72 h; series mostly up to 28.7 µM
Summary of the method: as §1

SC27B = experiment: as above; conditions: P. falciparum in erythrocytes, SYBR Green DNA, 72 h; series mostly up to 28.7 µM
Summary of the method: as §1

TAB109 = experiment: as above; conditions: P. falciparum in erythrocytes, SYBR Green DNA, 72 h; series mostly up to 28.7 µM
Summary of the method: as §1

TAB113 = experiment: as above; conditions: P. falciparum in erythrocytes, SYBR Green DNA, 72 h; series mostly up to 28.7 µM
Summary of the method: as §1

TAB165 = experiment: as above; conditions: P. falciparum in erythrocytes, SYBR Green DNA, 72 h; series mostly up to 28.7 µM
Summary of the method: as §1

CRL-7250 = normal cell line; experiment: Cytotoxic Profiling of Annotated Libraries Using Quantitative High-Throughput Screening (AID 1296008); conditions: Five cell lines viability, CellTiter-Glo ATP luminescence, 48-72 h; hits give low values; as to max response: % is scaled to controls: 0 for no effect and ±100 for the full control effect
Summary of the method: (§2)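 Compounds were pin-transferred onto cells and incubated 48 or 72 hr at 37 degree Celsius, 95% humidity. CellTiter-Glo was added, plates sat 10 min at room temperature, then ATP-coupled luminescence was imaged as the viability read-out.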

HEK293 = experiment: as above; conditions: Five cell lines viability, CellTiter-Glo ATP luminescence, 48-72 h; hits give low values
Summary of the method: as §2

HaCat [1] = experiment: as above; conditions: Five cell lines viability, CellTiter-Glo ATP luminescence, 48-72 h; hits give low values
Summary of the method: as §2

NIH3T3 = experiment: as above; conditions: Five cell lines viability, CellTiter-Glo ATP luminescence, 48-72 h; hits give low values
Summary of the method: as §2

HACAT [2] = experiment: qHTS assay to identify novel small-molecules to repurpose for Merkel cell carcinoma treatment (AID 1296009); conditions: MCC and control cell lines, CellTiter-Glo viability, 72 h; at 44.8 µM (top of the series) unless noted
Summary of the method: (§3)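 qHTS format: cells treated with library compounds in DMSO across 8 (NPC) or 11 (MIPE) concentrations. Readout after 72 hr at 37 degree celsius was CellTiter-Glo luminescence.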

HEK293T = experiment: as above; conditions: MCC and control cell lines, CellTiter-Glo viability, 72 h; at 44.8 µM (top of the series) unless noted
Summary of the method: as §3

W2 = experiment: qHTS profiling for inhibitors of Plasmodium falciparum proliferation (AID 504749); also: potency is read from the fitted curve at half-maximal effect; conditions: P. falciparum in erythrocytes, SYBR Green DNA, 72 h; series mostly up to 28.7 µM
Summary of the method: as §1
Also: nearly all actives have a fitted effect of over 60% in size.

CC1CC(OC(=O)c2ccccc2O)CC(C)(C)C1 (stereo not drawn)
inactive: Potency (JCK) | Potency (N140) | Potency (P93_24) | Potency (P94_40) | Potency (PAD) | Potency (PC15) | Potency (PC26) | Potency (PC49) | Potency (SC27B) | Potency (TAB109) | Potency (TAB113) | Potency (TAB165) | max response (CRL-7250) -4.46% | outcome (HEK293) | outcome (HaCat [1]) | max response (NIH3T3) -4.04% | outcome (HACAT [2]) | outcome (HEK293T)

CC(O)CCCCn1c(=O)c2c(ncn2C)n(C)c1=O (stereo not drawn)
inactive: Potency (JCK) | Potency (N140) | Potency (P93_24) | Potency (P94_40) | Potency (PAD) | Potency (PC15) | Potency (PC26) | Potency (PC49) | Potency (SC27B) | Potency (TAB109) | Potency (TAB113) | Potency (TAB165) | Potency (W2) | max response (CRL-7250) 2.98% | max response (HEK293) 0.321% | max response (HaCat [1]) -6.07% | max response (NIH3T3) 4.47%

C=CCOc1ccccc1OCC(O)CNC(C)C (stereo not drawn)
inactive: max response (CRL-7250) -3.74% | max response (HEK293) 3.92% | outcome (HaCat [1]) | max response (NIH3T3) 4.04% | outcome (HACAT [2])

CN1CC(=O)NC1=N
inactive: max response (CRL-7250) -20.6% | outcome (HEK293) | max response (HaCat [1]) -1.43% | max response (NIH3T3) -1.3% | outcome (HEK293T)

CC(=O)Nc1ccc(OCCOCCOc2ccc(NC(C)=O)cc2)cc1
inactive: Potency (JCK) | Potency (N140) | Potency (P93_24) | Potency (P94_40) | Potency (PAD) | Potency (PC15) | Potency (PC26) | Potency (PC49) | Potency (SC27B) | Potency (TAB109) | Potency (TAB113) | Potency (TAB165) | Potency (W2) | max response (CRL-7250) 0.416% | outcome (HEK293) | max response (HaCat [1]) 3.25% | max response (NIH3T3) 4.13% | outcome (HEK293T)

CCCCCCCCCCOc1cc2c(=O)c(C(=O)OCC)c[nH]c2cc1OCC
inactive: outcome (CRL-7250) | outcome (HEK293) | max response (HaCat [1]) -5.57% | max response (NIH3T3) -1.43% | outcome (HEK293T) inactive [at 4.96 µM]
active: Potency (JCK) 35.5 nM | Potency (N140) 2.2 nM | Potency (P93_24) 3.2 nM | Potency (P94_40) 3.2 nM | Potency (PAD) 3.5 nM | Potency (PC15) 6.3 nM | Potency (PC49) 7.9 nM | Potency (SC27B) 2.5 nM | Potency (TAB109) 2.5 nM | Potency (TAB113) 2.8 nM | Potency (TAB165) 1.3 nM | Potency (W2) 1.7 nM

C1CCN2C[C@@H]3C[C@@H](CN4CCCC[C@@H]34)[C@H]2C1
inactive: outcome (CRL-7250) | max response (HEK293) -9.35% | outcome (HaCat [1]) | max response (NIH3T3) 3.41% | outcome (HACAT [2])

OCCN1C[C@H](O)[C@@H](O)[C@H](O)[C@H]1CO
inactive: max response (CRL-7250) 0.57% | outcome (HEK293) | max response (HaCat [1]) -0.066% | max response (NIH3T3) -3.52% | outcome (HEK293T)

CC1(c2ccccc2)OC(C(=O)O)=CC1=O (stereo not drawn)
inactive: max response (CRL-7250) -0.824% | max response (HEK293) 1.9% | outcome (HaCat [1]) | max response (NIH3T3) -3.39% | outcome (HACAT [2])

Cc1c(NC(=O)c2cccnc2)c(=O)n(-c2ccccc2)n1C
inactive: Potency (JCK) | Potency (N140) | Potency (P93_24) | Potency (P94_40) | Potency (PAD) | Potency (PC15) | Potency (PC26) | Potency (PC49) | Potency (SC27B) | Potency (TAB109) | Potency (TAB113) | Potency (TAB165) | Potency (W2) | max response (CRL-7250) -9.05% | max response (HEK293) 0.504% | outcome (HaCat [1]) | outcome (NIH3T3) | outcome (HACAT [2])
